# NPSR antag: neuropeptide S receptor (human) antagonism, cAMP; Q6W5P4; CHO-NPSR cells, cAMP TR-FRET, antagonist mode; Potency, µM (top dose mostly 38.3 µM), for inactives: top-dose activity change, negative = inhibition, actives largely listed as inhibitors; hit rate 1% among 220,000; AID 1461; note: nearly all actives have a fitted effect of over 50% in size
# ALDH1A1 inh: blocks purified human ALDH1A1 activity; P00352; Purified ALDH1A1, NADH fluorescence, propionaldehyde substrate; Potency, µM (highest dose often 75.3 µM), for the others: top-dose activity, negative = inhibition, usual class: inhibitors; hit rate 7.3% among 220,000; active = well fitted inhibition curve with a large enough effect, not every such curve was filed as active; inconclusive = small, poorly fitted or top-dose-only effect, or another doubt; inactive = no such curve, though single readings can be large or run the other way;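 note: plate controls were no enzyme wells and a reference inhibitor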
# Target sequence (P00352 whole entry, looked up): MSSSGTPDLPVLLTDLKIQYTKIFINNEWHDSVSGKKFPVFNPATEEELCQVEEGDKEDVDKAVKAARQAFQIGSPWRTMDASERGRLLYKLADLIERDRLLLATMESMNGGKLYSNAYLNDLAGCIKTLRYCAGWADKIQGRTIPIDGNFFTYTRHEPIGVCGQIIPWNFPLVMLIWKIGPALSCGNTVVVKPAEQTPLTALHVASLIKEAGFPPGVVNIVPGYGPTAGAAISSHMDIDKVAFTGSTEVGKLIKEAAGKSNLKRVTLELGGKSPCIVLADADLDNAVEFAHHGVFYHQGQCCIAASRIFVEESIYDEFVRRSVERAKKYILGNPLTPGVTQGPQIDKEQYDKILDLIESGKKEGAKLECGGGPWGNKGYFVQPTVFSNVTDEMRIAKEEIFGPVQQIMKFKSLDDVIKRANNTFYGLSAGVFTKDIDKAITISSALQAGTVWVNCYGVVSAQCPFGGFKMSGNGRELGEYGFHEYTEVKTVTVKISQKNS
# Tau fibril FP: tau fibrillization inhibition (FP). P10636. K18 P301L tau heparin fibrillization, Alexa594 FP, 6 h. hit rate 0.39% among 280,000. Potency, µM (top dose mostly 57.7 µM), inactives show at the top dose activity, negative = inhibition, most hits filed as inhibitors; note: nearly all actives have a fitted effect of over 55% in size
#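 Recombinant K18 P301L […], labeled with Alexa 594 at 0.24 uM over 15 uM unlabeled; heparin inducer 20 uM final; 37 C, 6 hr; FP endpoint.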
# Tau fluor counter: counter-screen for tau fibril formation inhibitors; AID 1463; hit rate 0.93% among 280,000; Potency, µM (series often up to 57.7 µM), for inactives: top-dose activity change, negative = decrease; tau K18 P301L Alexa594 fluorescence, heparin fibrillization; note: nearly all actives have a fitted effect of over 55% in size
#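 Human tau K18 P301L (15 uM unlabeled, 0.24 uM Alexa 594-labeled) in 100 mM sodium acetate pH 7 with 20 uM heparin, 6 hr at 37 C. ThT 30 uM added, 1 hr ambient; Alexa 594 FP and total fluorescence read at 555/632 nm.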
# Tau ThT inhib: blocks human tau fibril formation measured by thioflavin T | P10636 | Potency, µM (titrated, usually from 57.4 µM), for inactives: at the highest dose activity, negative = inhibition, actives largely listed as inhibitors | hit rate 2.1% among 270,000 | AID 1460 | recombinant tau K18 P301L (four-repeat tau fragment), heparin-induced fibrillization, ThT fluorescence; note: nearly all actives have a fitted effect of over 55% in size
#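 Aggregation was driven by heparin (20 uM final) acting on recombinant tau […] bearing P301L in 100 mM sodium acetate pH 7; fibrils were detected with Thioflavin T.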
# HPGD inh: HPGD (human) dehydrogenase inhibition; P15428; purified HPGD, NADH fluorescence kinetic, PGE2 substrate; Potency, µM, without a hit: at the top dose activity change, negative = inhibition, actives largely listed as inhibitors; hit rate 4.3% among 150,000; AID 894; active = well fitted inhibition curve with a large enough effect, not every such curve was filed as active; inconclusive = small, poorly fitted or top-dose-only effect, or another doubt; inactive = no such curve, though single readings can be large or run the other way
#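 20 nM HPGD preincubated 15 min at room temperature with compound in 50 mM Tris-HCl pH 8, 0.01% Tween 20. Started with 1 mM NAD+ and 30 uM prostaglandin E2; NADH fluorescence (360/450 nm) read 5 times over 30-s intervals, last minus first.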
# * = called active by the depositor; ? = inconclusive; · = not tested or not shown; [ ] = another dose, or the depositor's remark. Only some compounds are listed: those with a hit (about 9.5% of all), similar ones and a draw of the others. Unless noted, calls come from the whole dose curve; as a rule, active = well fitted curve in the direction sought with a large enough effect; inconclusive = small, poorly fitted or top-dose-only effect, or another doubt; inactive = no such curve, though single readings can be large; an effect the other way counts as inactive or inconclusive. Unless noted, % is set by controls: 0 for no effect and ±100 for the full control effect; potency is the fitted concentration of half-maximal effect.
SMILES,NPSR antag,ALDH1A1 inh,Tau fibril FP,Tau fluor counter,Tau ThT inhib,HPGD inh
COc1ccc(S(=O)(=O)Nc2ccc3c(c2)CCCN3S(=O)(=O)c2ccc(C)cc2)cc1F,·,·,?,?,-2%,·
CC#C[C@]1(O)CC[C@H]2C3CCC4=CC(=O)CCC4=C3[C@@H](c3ccc(N(C)C)cc3)C[C@@]21C (some centres undefined),?,6%,14%,-27%,-21%,-8%
CCOC(=O)c1ccccc1NC(=O)c1ccccc1SC,?,14µM*,-2%,-16%,-9%,-11%
COc1ccc(/C=C/C(=O)c2ccc(Cl)s2)cc1O,?,?,?,?,7.9µM*,?
Cc1ccccc1-c1nc2c(c(SCc3cccc(Cl)c3)n1)Cc1c(CO)cnc(C)c1O2,·,·,10%,0%,1%,·
Cc1nc2c(Br)c(C)nn2c2c1CCC2,18%,1%,5%,10%,3%,·
O=S(=O)(c1ccccc1)N1CCC2(CC1)CN(c1ccccc1)C2,·,14µM*,·,·,·,-8%
CN(C)/C=C/c1onc(-c2c(F)cccc2Cl)c1C#N,-24%,3.5µM*,5%,-16%,-8%,·
CCOc1ccc2nc(SCC(=O)NCc3ccco3)sc2c1,-18%[46.1 µM],-3%,10%,-6%,-17%,22µM*
COc1ccc(OC)c(CNC(=O)CN(c2ccc(C)cc2)S(=O)(=O)N(C)C)c1,·,·,-1%,-19%,-7%,·
CCCC(=O)Nc1ccc(NC(=S)NC(=O)c2cccs2)cc1,-3%,-8%,5%,-5%,-17%,·
CCCCc1nn2c(N)c(/C=C3\C=Nc4ccccc43)c(=O)nc2s1,-14%,9%,-10%,9%,6%,-13%
COc1ccc(Nc2cc(C)nc(NCc3ccccc3)n2)cc1,?,·,4%,35µM*[quencher],?,·
CCOC(=O)CSc1nc(N)c(C(=O)Nc2ccc(N(C)C)cc2)s1,-7%[7.67 µM],?,7%,?,16µM*,-2%
CCN1C/C(=C/c2cccc([N+](=O)[O-])c2)C(=O)/C(=C/c2cccc([N+](=O)[O-])c2)C1,2.5µM*,?,?,-19%,?,-2%
CCCc1nc(SCC(=O)N2CCC(Cc3ccccc3)CC2)c2c(=O)n(C)c(=O)n(C)c2n1,?,18µM*,-3%,-13%,?,-17%
Cc1cc(C(=O)CSC(=S)SC(C)(C)C)ccc1Cl,·,3%[13.5 µM],·,·,·,-11%
O=C(/C=C/c1ccc([N+](=O)[O-])cc1)NCc1ccccn1,-3%,-8%,7%,6%,2%,-7%
CCCSC1=C(C#N)C2(CCCCC2)C(C#N)=C(N)N1,22%,2µM*,-2%,?,-11%,·
COCCNC(=O)C1CCN(C(=O)c2cc3sccc3n2Cc2ccc(Cl)cc2)CC1,·,·,-2%,-29%,-16%,·
COc1ccc2[nH]cc(/C=C/C(=O)c3ccccc3)c2c1,30%,?,11%,8.9µM*[quencher],?,·
Cc1[nH]n(-c2ccccc2)c(=O)c1C(C[N+](=O)[O-])c1ccc(Br)cc1 (centres undefined),-3%[46.1 µM],22µM*,0%,-27%,?,?
Cc1ccc2occ(CC(=O)Nc3ccc(S(=O)(=O)N4CCC(C)CC4)cc3)c2c1,·,·,8.9µM*,?,5%,·
CC(=O)Nc1ccc(Nc2cc(C)nc3c(-c4ccccc4)c(C)nn23)cc1,-20%[46.1 µM],?,4%,14µM*[quencher],?,-15%
CC(C)(C)C1CCc2sc(-c3nnc(CCl)o3)cc2C1 (centres undefined),0%,22µM*,17%,1%,-14%,·
CC(=O)N(\C=C/C=C/C=C1\Sc2ccccc2C1=O)c1ccccc1,-48%,18µM*,?,?,6.3µM*,·

# Source: PubChem (National Center for Advancing Translational Sciences (NCATS))
